TSG101-PTAP inh: blocks PTAP binding to human TSG101, validation | Fluorescence polarization, FITC-PTAP peptide/Tsg101, 20 min | Potency, µM (series often up to 115 µM), actives largely listed as inhibitors | AID 1347069 | 44,000 tested, under 10 active
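Steps: Tsg101 binding domain (10 uM final) in HEPES pH 7.5/NaCl/Tween 20/EDTA/TCEP; add compound; add FITC-PTAP peptide (50 nM final); incubate 20 min r.t.; read polarization.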
NTMT1 inhibitor: inhibitors of human N-terminal methyltransferase NTMT1; 2.5% of 59,000 active; Q9BV86; Potency, µM (series often up to 114 µM), usual class: inhibitors; NTMT1 MTase-Glo SAH luminescence, purified enzyme; also: nearly all actives have a fitted effect of over 65% in size
Target sequence (Q9BV86 whole entry, looked up): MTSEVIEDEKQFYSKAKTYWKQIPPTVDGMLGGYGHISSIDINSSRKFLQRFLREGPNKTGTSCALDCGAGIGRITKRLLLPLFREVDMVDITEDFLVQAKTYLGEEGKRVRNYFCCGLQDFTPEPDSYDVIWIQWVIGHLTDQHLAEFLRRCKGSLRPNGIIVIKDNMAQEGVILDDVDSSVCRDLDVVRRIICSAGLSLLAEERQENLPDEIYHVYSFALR
GPR32 ag: activates human resolvin D1 receptor GPR32; 2.5% of 48,000 active; activation, % at 76.9 µM; CHO-K1 GPR32 beta-arrestin PathHunter luminescence, 90 min; zero percent set by DMSO-only wells;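 active = activation of at least 60% and not above a set upper limit, about 1 call in 100 departs from these limits; inconclusive = activation of 40% to 60%, or above that upper limit; inactive = activation under 40%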
Target sequence (O75388 whole entry, looked up): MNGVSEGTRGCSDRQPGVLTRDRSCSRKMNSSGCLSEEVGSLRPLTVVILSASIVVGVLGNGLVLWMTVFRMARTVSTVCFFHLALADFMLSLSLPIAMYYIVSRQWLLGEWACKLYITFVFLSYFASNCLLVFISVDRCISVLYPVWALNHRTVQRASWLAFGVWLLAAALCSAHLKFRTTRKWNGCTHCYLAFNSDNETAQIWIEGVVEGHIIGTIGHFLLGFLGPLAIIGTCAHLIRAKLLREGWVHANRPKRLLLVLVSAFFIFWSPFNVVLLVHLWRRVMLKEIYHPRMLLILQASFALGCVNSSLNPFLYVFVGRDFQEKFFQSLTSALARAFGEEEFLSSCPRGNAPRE
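Luminescent readout of beta-Gal complementation quantifies ligand-induced beta-arrestin association with GPR32 in CHO-K1 cells; 90 min compound incubation at 37 °C, detection 1 h at room temperature.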
GALC G270D up: raises human GALC G270D mutant activity in cells | P54803 | 145M-Twi-hGALC-G270D cells, HMU-beta-Gal fluorescence, 48 h | Potency, µM (doses to about 57.5 µM), usual class: activators | 0.1% of 45,000 active | AID 1159614; also: nearly all actives have a fitted effect of over 65% in size
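qHTS, 1536-well; 145M-Twi-hGALC-G270D cells (WT line also made) in DMEM/F12 + 10% FBS; compound incubation on live cells; HMU-β-gal 0.1 mM final, pH 5.2, NaTC; carbonate stop; fluorescence increase = enhanced residual activity.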
B2AR arrestin ag: agonists recruiting beta-arrestin to human beta2-adrenergic receptor; P07550; HTLA Tango cells, beta-arrestin recruitment, luciferase luminescence, 18 h; Potency, µM (titrated, usually from 46.1 µM), actives largely listed as activators; 44,000 tested, under 10 active; AID 1347077
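Ligand-induced beta-arrestin recruitment to recombinant beta2-AR is measured via a tTA-driven luciferase reporter in Tango cells after 18 hr compound exposure at 37 degrees C. Concentrations span up to 46 microM.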
GALK inhibitor: inhibits human galactokinase | P51570 | recombinant GALK, Kinase-Glo ATP luminescence, 1 h | Potency, µM (series often up to 57.5 µM), most hits filed as inhibitors | 44,000 tested, under 10 active
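5 nM GALK; 35 uM ATP; 100 uM D-galactose; 20 mM HEPES pH 8.0, 5 mM MgCl2, 60 mM NaCl, 1 mM DTT, 0.01% BSA; 1 h RT; Kinase-Glo Plus luminescence.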
Hits are given with their value; 0 = inactive; ? = inconclusive; - = no result shown; ! = repeats disagree; [ ] = dose if it differs, or a comment. Only some compounds are listed: those with a hit (about 3.6% of all), similar ones and a draw of the others. Unless noted, calls follow the shape of the dose curve; as a rule, active = well fitted curve in the direction sought with a large enough effect; inconclusive = small, poorly fitted or top-dose-only effect, or another doubt; inactive = no such curve, though single readings can be large; an effect the other way counts as inactive or inconclusive.

SMILES	TSG101-PTAP inh	NTMT1 inhibitor	GPR32 ag	GALC G270D up	B2AR arrestin ag	GALK inhibitor
CC(=O)c1ccc(N2CCN(S(=O)(=O)c3ccc(-c4coc(C)n4)cc3)CC2)cc1	0	0	63.0	0	0	0
O=C(CN1C(=O)CCSc2ccccc21)Nc1ccc(C(F)(F)F)cc1	0	0	63.1	0	0	0
Cc1nnc(NC(=O)c2nc(S(=O)(=O)Cc3ccccc3)ncc2Cl)s1	0	0	81	0	0	0
Cn1nc(-c2ccc(C(=O)Nc3ccc(F)cc3)cc2)c2ccccc2c1=O	0	?	105.2	0	0	0
CC(C)C(=O)Nc1cccc(C(=O)Nc2nnc(CC(C)(C)C)s2)c1	0	0	61.7	0	0	0
CCc1ccc(NC(=O)CN(c2ccc(OC)cc2)S(=O)(=O)c2c(C)[nH]c(=O)[nH]c2=O)cc1	0	0	0	0	0	0
O=C(Nc1ccc(Cl)c(Cl)c1)C1CC1	-	0	82.6	0	-	-
O=C(OCc1ccccc1)N1CCN(C(=O)[C@H](Cc2ccc(O[S+](=O)([O-])c3cccc4cnccc34)cc2)N[S+](=O)([O-])c2cccc3cnccc23)CC1	-	0	-	-	-	-
COC(=O)C1=C(C)NC(COC(N)=O)=C(C(=O)OC(C)C)C1c1cccc(Cl)c1Cl (stereo not drawn)	-	?	86.1	0	-	-
CC1C(O)C(O)C2C(C(=O)OCCc3ccc(O)cc3)=COC(O[C@@H]3O[C@H](CO)[C@@H](O)[C@H](O)[C@H]3O)C12 (stereo partly drawn)	-	0	-	-	-	-
CCOC(=O)c1ccccc1NC(=O)COC(=O)CC(C)(C)CC1=NS(=O)(=O)c2ccccc2N1	0	0	84.4	0	0	0
COc1ccc(CNC(=O)c2nc(Cn3nc(C)c(Br)c3C)no2)cc1OC	0	89µM	0	0	0	0
C[C@H]1CNCCCN1S(=O)(=O)c1cccc2cncc(F)c12	-	0	-	-	-	-
O=C(CN1CCN(Cc2ccc(F)cc2Cl)C1=O)NCCc1ccc(Cl)cc1	0	0	0	0	0	0
Cn1nc(-c2ccc(N3CCCCC3)c(NC(=O)c3ccc(Cl)cc3)c2)c2ccccc2c1=O	0	0	0	0	0	0
Cn1cc(C2=C(c3cn(CCCSC(=N)N)c4ccccc34)C(=O)NC2=O)c2ccccc21	-	3.16µM	-	-	-	-
COc1ccc(Nc2cc(C)c3cc(NC(=O)COc4cccc(C)c4)ccc3n2)cc1	0	0	72.4	0	0	0
Cc1ccc(C(=O)c2cn(Cc3c(F)cccc3Cl)c3nc(C)ccc3c2=O)cc1	0	0	82.2	0	0	0
Cc1ccc2[nH]cc(C(c3ccccc3)c3ccc(Cl)s3)c2c1 (stereo not drawn)	0	0	0	0	0	0
CC(C)c1c(-c2ccccc2)nc2c(C#N)c[nH]n2c1=O	-	0	-	-	-	-
Cc1ccc(C)c(N2CCN(S(=O)(=O)c3ccc(-c4coc(C)n4)cc3)CC2)c1	0	0	0	0	0	0
CC(NC(=O)CC(=O)O)c1nc2ccccc2c(=O)[nH]1 (stereo not drawn)	-	0	-	-	-	-
N#CC1=C2SCN(C3CCCCC3)CN2C(=O)CC1c1ccc(Br)cc1 (stereo not drawn)	0	35.5µM	0	0	0	0
CC(=O)N1c2ccc(S(=O)(=O)NCCC(=O)Nc3ccc(Br)c(C)c3)cc2CC1C (stereo not drawn)	0	0	69	0	0	0
C=C(F)c1sc(CNCCCNc2cc(=O)c3ccccc3[nH]2)c(C)c1Br	-	0	-	-	-	-
SMILES	TSG101-PTAP inh	NTMT1 inhibitor	GPR32 ag	GALC G270D up	B2AR arrestin ag	GALK inhibitor
Cc1nc(-c2ccc(F)cc2)sc1CCNC(=O)c1ccc(C(C)(C)C)cc1	0	0	0	0	0	0
COc1ccc2nc(NC(=O)c3nc(S(=O)(=O)Cc4ccccc4)ncc3Cl)sc2c1	0	0	0	0	0	0
COc1ccccc1-c1cc(C(=O)Nc2c(C)nn(Cc3ccc(Cl)cc3)c2C)no1	0	-	72.3	-	0	0
COc1cccc(CCc2ccccc2OCC(CN(C)C)OC(=O)CCC(=O)O)c1 (stereo not drawn)	-	0	94.8	0	-	-
O=C(NCCO)c1ccc(-c2nnc(Nc3ccc(OC(F)(F)Cl)cc3)c3ccccc23)cc1	0	0	66	0	0	0
CC(C)n1c(/C=C/[C@H](O)C[C@H](O)CC(=O)O)c(-c2ccc(F)cc2)c2ccccc21	-	0	-	-	-	-
CC(=O)O[C@@H]1[C@H](O[C@@H]2OC[C@](O)(CO)[C@H]2O)[C@@H](O[C@@H]2O[C@@H](C)[C@H](O)[C@@H](O[C@@H]3O[C@H](CO)[C@@H](O)[C@H](O)[C@H]3O)[C@H]2O)[C@H](OC(=O)[C@]23CCC(C)(C)C[C@H]2C2=CCC4[C@@]5(C)C[C@H](O)[C@H](O[C@@H]6O[C@H](C(=O)O)[C@@H](O)[C@H](O)[C@H]6O)[C@@](C)(C(=O)O)C5CC[C@@]4(C)[C@]2(C)CC3)O[C@@H]1C (stereo partly drawn)	-	0[6.45 µM]	-	-	-	-
Cc1cccc(C(=O)N2CCc3cc(-c4nc(NC(=O)Cc5ccc6c(c5)OCO6)sc4C)ccc32)c1	-	0	-	-	-	-
CCOc1ccc(-n2c(SCC(=O)N3CCCC3)nc3c([nH]c4ccccc43)c2=O)cc1	0	0	77	0	0	0
Cc1ccc(Cl)cc1-n1ncc2c(N3CCN(Cc4ccccc4)CC3)ncnc21	0	0	85	0	0	0
CC(C)c1ccc(NC(=O)C2CCN(S(=O)(=O)c3cccc4nonc34)CC2)cc1	0	0	0	0	0	0
COc1cc(NC(=O)c2ccc(C)cc2)ccc1NC(=O)c1cc2ccccc2o1	0	0	0	0	0	0
CC(=O)Nc1cccc(NC(=O)Cc2csc(COc3cccc(C)c3)n2)c1	0	0	69	0	0	0
O=C(Nc1ncc(Cc2ccc(C(F)(F)F)cc2)s1)c1cccc(-c2ccccc2)c1	-	0	-	-	-	-
CCCCCCCC/C=C\CCCCCCCC(=O)NCc1ccc(O)c(OC)c1	-	0	75.1!	0	-	-
O=C(NCc1ccco1)c1c[nH]c2ccc(S(=O)(=O)Nc3ccc(F)cc3F)cc2c1=O	0	0	63	0	0	0
Cc1cccc(C(=O)Nc2ccc3oc(-c4ccncc4)nc3c2)c1	0	?	72	0	0	0
Cc1ccc(-c2cc3nccc(-c4cc([N+](=O)[O-])ccc4O)n3n2)cc1	0	?	0	0	0	0
CCOC(=O)c1c(NC(=O)/C(C#N)=C/c2ccc(OC)cc2)sc2c1CCC2	0	0	0	0	0	0

Screening data (PubChem BioAssay)
